Compound activity as filed in PubChem.
KB-V1 cytotox – qHTS assay for MDR1-selective chemotherapeutics: Primary screen using the drug-selected MDR subline cells KB-V1. AID 1347076, 2019. KB-V1 MDR cells viability, CellTiter-Glo, 72 h. Potency, µM (doses to about 46.1 µM), actives largely listed as cytotoxic. actives 3.4% (n = 400,000); note: % is set by controls: 0 for no effect and ±100 for the full control effect; nearly all actives have a fitted effect of over 60% in size
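Compound-treated KB-V1 multidrug-resistant cells, 72 h, 37 degrees C; viability by CellTiter-Glo. Fitted qHTS curves give the values.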
HT1080 IDH1KD tx – qHTS for induction of synthetic lethality in tumor cells producing 2HG: qHTS for the HT-1080-IDH1KD cell line; actives 2% (n = 360,000); Potency, µM (doses to about 46.1 µM), inactives show top-dose activity, negative = toxicity, usual class: cytotoxic; HT-1080 IDH1 knockdown viability, ATP luminescence, 48 h;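 note: 0% = DMSO wells and -100% = cell-free medium wells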
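Using the IDH1-knockdown HT-1080 line run in the same batch and compound series as the NT line, viability after 48 h at 37 °C was determined by CellTiter-Glo luminescence and expressed as % activity.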
MCF10A rerep – A quantitative high throughput screen for small molecules that induce DNA re-replication in MCF 10a normal breast cells; actives 2.9% (n = 350,000); Potency, µM (doses to about 46.1 µM), for inactives: at the highest dose activity, positive = re-replication, most hits filed as activators; MCF 10A DNA re-replication, Hoechst nuclear intensity, 48 h; note: % of control where 0% means no effect; nearly all actives have a fitted effect of over 50% in size
HT1080NT lethal – qHTS for induction of synthetic lethality in tumor cells producing 2HG: qHTS for the HT-1080-NT fibrosarcoma cell line; actives 1.6% (n = 360,000); HT-1080-NT fibrosarcoma viability, CellTiter-Glo ATP luminescence, 48 h; Potency, µM (series often up to 46.1 µM), for inactives: top-dose activity, negative = less viability, most hits filed as cytotoxic;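 note: NT is the 2HG producing partner of a matched IDH1 knockdown line; 0% = DMSO-treated cells and -100% = media-only wells without cells; nearly all actives have a fitted effect of over 55% in size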
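Viability by CellTiter-Glo luminescence after 48 h compound exposure at 37C of HT-1080-NT cells (750/well, RPMI, 5% FBS). % activity scaled between DMSO wells and medium-only wells, then curve-fitted and categorized by curve class.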
SW480 rerep – A quantitative high throughput screen for small molecules that induce DNA re-replication in SW480 colon adenocarcinoma cells; SW480 DNA re-replication, Hoechst DNA content imaging, 48 h; Potency, µM (doses to about 46.1 µM), for inactives: top-dose re-replication activation, hits mostly activators; actives 1.8% (n = 340,000); AID 624297, 2012; note: % of control where 0% means no effect; nearly all actives have a fitted effect of over 55% in size
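SW480 cells exposed to compounds for 48 hr at 37 C, 5% CO2, then Hoechst-stained 40 min. Nuclear DNA content imaged by fluorescence scanning (405 nm excitation, 500-530 nm emission); re-replication scored as increased high-intensity nuclei.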
KB-3-1 cytotox – qHTS assay for MDR1-selective chemotherapeutics: Primary screen using the parental adenocarcinoma cell KB-3-1; actives 1.4% (n = 400,000); KB-3-1 viability, CellTiter-Glo ATP luminescence, 72 h; AID 1347075, 2019; Potency, µM (series often up to 46.1 µM), usual class: cytotoxic; note: % is set by controls: 0 for no effect and ±100 for the full control effect; nearly all actives have a fitted effect of over 60% in size
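Here the drug-naive KB-3-1 line serves as comparator for MDR sub-line selectivity; cells received compound titrations, 72 h at 37 °C, then CellTiter-Glo readout.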
Active calls of the source: *; i = inactive; u = inconclusive; x = not tested or not shown; [ ] = another dose, or the depositor's remark. In the library only some 7.9% were active in any assay of this set; here they are far more common. Calls come from the whole dose curve; as a rule, active = well fitted curve in the direction sought with a large enough effect; inconclusive = small, poorly fitted or top-dose-only effect, or another doubt; inactive = no such curve, though single readings can be large; an effect the other way counts as inactive or inconclusive. Potency is the fitted concentration of half-maximal effect.

SMILES | KB-V1 cytotox | HT1080 IDH1KD tx | MCF10A rerep | HT1080NT lethal | SW480 rerep | KB-3-1 cytotox
CCn1c(COc2ccccc2)nnc1SCC(=O)Nc1cc(C)ccc1OC | 15µM* | -24% | -2% | 8% | -1% | i
COc1ccc(C(=O)Nc2nc3c(s2)CCCC3)cc1S(=O)(=O)N1CCCc2ccccc21 | 5.2µM* | u | u | -4% | u | u
COc1ccc(C)cc1NS(=O)(=O)c1ccc(NC(=O)CN(c2cc([N+](=O)[O-])ccc2C)S(C)(=O)=O)cc1 | i | u | 22% | u | u | i
N#Cc1ccc(-c2ccccc2)nc1SCC(=O)c1cc2ccccc2oc1=O | i | u | 5µM* | u | u | i
CC(C)(C)C(c1nc2ccccc2[nH]1)n1c(-c2cccc(S(C)(=O)=O)c2)nc2ccccc21 (stereo not given) | i | 9% | x | 2% | x | i
CCC(C)NC(=O)CSc1nc2c(sc3ccccc32)c(=O)n1CCc1ccccc1 (stereo not given) | i | x | x | x | x | i
CCC(Sc1nc2cc(OC)c(OC)cc2c(=O)n1Cc1ccco1)C(=O)NCCOC (stereo not given) | i | -14% | 0% | 0% | -13% | i
Cc1ccc(C)c(NC(=O)c2ccc3c(c2)CCCN3S(C)(=O)=O)c1 | i | x | x | x | x | i
O=C(NCc1ccc(Cl)c(Cl)c1)c1cc(C2CCCCN2C(=O)CCc2ccccc2)on1 (stereo not given) | i | 10% | x | 7% | x | i
Cc1ccc(-n2c(Cl)c(Cl)nc(Cl)c2=O)cc1 | i | 2.9µM* | 1.8µM* | 2.6µM* | 8.2µM* | u
Cc1cc2c(cc1C)CSC(c1ccccc1O)SC2 | 18µM* | u | u | u | u | u
C=CCOc1nc2c(c(=O)n(C)c(=O)n2C)n1Cc1ccc(Cl)cc1 | 2.9µM* | 18% | -8% | 3% | -6% | u
Cc1cccc(C(=O)Oc2c(Br)cc(Br)cc2/C=N/NC(=O)c2ccncc2)c1 | i | 15% | 1% | 12% | 2% | i
CCC(=O)Nc1ccc(N2CCN(Cc3ccccc3)CC2)cc1 | i | -1% | 8.2µM* | -7% | -6% | i
CN(C)C1CCC(CC2CCc3ccccc32)CC1 (stereo not given) | i | x | x | x | x | i
Cc1ccc(NC(=O)C(C)c2ccc(-c3ccccc3)c(F)c2)cc1 (stereo not given) | i | 13µM* | 7% | 16µM* | -9%[9.22 µM] | u
CC(C)OC(=O)c1c(F)c(F)c(N2CCOCC2)c(F)c1F | i | u | 3.3µM* | 16% | 1% | i
O=C(Nc1cccc(C(F)(F)F)c1)C1Cc2c(-c3ccccc3)ccnc2O1 (stereo not given) | i | 23µM* | x | u | x | i
CC(C(=O)Nc1ccccc1-c1ccccc1)N(C)Cc1nc2ccccc2c(=O)[nH]1 (stereo not given) | 12µM* | 23µM* | u | 23µM* | u | u
O=C(CSc1nnc(-c2cccc(F)c2)o1)Nc1nncs1 | i | 13% | 5% | 2% | 0% | i
CSc1cc(-c2ccc(Cl)cc2)c(C(=O)NC(C)C)s1 | i | 10% | u | 18% | u | i
O=C(Nc1ccc(Cl)c(-c2nc3ccccc3[nH]2)c1)c1cccnc1 | 21µM* | u | 1% | u | 3% | i
CN(C)c1ccc(NC(=S)Nc2ccc3c(c2)c(=O)n(C)n3-c2ccc(C(C)(C)C)cc2)cc1 | i | 18µM* | x | u | x | i
CN(C)/C=C/C(=O)c1ccccc1OCc1cnc(Cl)s1 | i | 8% | 18µM* | -3% | u | i
CC1(C)CCC(c2ccc(Cl)cc2)=C(CN2CCN(c3ccc(C(=O)NS(=O)(=O)c4ccc(N[C@H](CCN5CCOCC5)CSc5ccccc5)c(S(=O)(=O)C(F)(F)F)c4)cc3)CC2)C1 | i | x | x | x | x | i
SMILES | KB-V1 cytotox | HT1080 IDH1KD tx | MCF10A rerep | HT1080NT lethal | SW480 rerep | KB-3-1 cytotox
CC(=O)c1sc(NC(=O)C2(F)C(F)(F)C(F)(F)C(F)(F)C(F)(F)C2(F)F)nc1C | 7.3µM* | 7.1µM* | 9.2µM* | 7.1µM* | 0% | u
CCC(C)Sc1ccc([C@@H]2[C@H]3C(=O)N(CC)C(=O)[C@H]3[C@]3(C(=O)OC)CCCCN23)cc1 (stereo not given in full) | 10µM* | -30% | 8% | -21% | u | u
CCN(CC)S(=O)(=O)c1cccc(NC(=O)COc2ccc(Cl)cc2Br)c1 | 21µM* | -7% | 16% | 4% | 13% | u
COc1ccc(-n2nc(C(=O)NCCc3ccc(OC)c(OC)c3)c3c4ccccc4n(C)c3c2=O)cc1Cl | i | x | x | x | x | i
COc1ccc(N(CC(=O)Nc2ccc3c(c2)OCO3)S(=O)(=O)c2ccccc2)cc1 | i | 12% | -1% | 12% | -11% | i
O=C(NCCN1C(=O)S/C(=C\c2ccc(Cl)c([N+](=O)[O-])c2)C1=O)C1=COCCO1 | i | u | 3.7µM* | 15µM* | -644% | u
O=C1/C(=C/c2ccccc2)Oc2cc(OC(=O)N3CCOCC3)ccc21 | 21µM* | 11% | 10% | 11% | -5% | i
CNc1cc(C(=O)O)nc2ccccc12 | i | x | x | x | x | u
O=C(Cc1ccccc1)Nc1c2c(nn1-c1cccc(Cl)c1)CS(=O)(=O)C2 | 21µM* | -29% | 19% | -2% | -5% | i
O=C(/C=C/c1ccc(F)cc1)Nc1nc2n(n1)C(c1ccc(Cl)cc1)C=C(c1ccccc1)N2 (stereo not given) | i | x | x | x | x | i
COc1ccc(OC)c(S(=O)(=O)Nc2cccc3c(O)cccc23)c1 | i | -13% | 2% | -2% | 1% | i
CCC12CCC3c4ccc(O)cc4CCC3C1CC(O)C2O (stereo not given) | i | u | 18µM* | u | u | i
Cc1ccc(NC(=S)NCC2CCN(C(C)c3ccccc3)C2)cc1 (stereo not given) | i | -3% | 5% | -28% | 0% | i
CC(=O)c1cccc(-c2ccnc3c2CC(C(=O)Nc2ccc(Cl)cc2)O3)c1 (stereo not given) | u | 16µM* | x | u | x | u
Cc1ccc(-c2nc3cc(NS(=O)(=O)c4ccc(C)cc4)ccc3o2)cc1 | i | u | u | u | u | i
COc1cccc(C(NC(C)=O)c2nc(-c3cccnc3)cs2)c1 (stereo not given) | i | 9% | x | 1% | x | i
